# Laboratory results from PubChem BioAssay (Tox21).
# Results filed as inconclusive are left out. Where a call stands in place of a potency, no number is given. Values without a mark were called inactive. Active and inactive are the calls of the source. The call rests on the fitted dose curve; in most records, active means well fitted activation curve with a large enough effect in the repeat runs; inconclusive means weak or mixed curves; inactive means flat fitted curve, though single readings scatter.
# Assay: A CellTox Green Cytotoxicity Assay to monitor cytotoxicity in HepG2 cells - 8 hour (AID 1224890); further: nearly all actives have a fitted effect of over 45% in size
# Settings: CellTox Green fluorescence; series mostly up to 76.8 µM
# Text: National Center for Advancing Translational Sciences [NCATS]
# NIH Chemical Genomics Center [NCGC]
# U.S. Environmental Protection Agency [EPA]
# National Institutes of Environmental Health Sciences [NIEHS]
# National Toxicology Program [NTP]
# Cell-based models are critical for drug discovery. Determining the natural cytotoxic effects resulting from test compounds is an essential research activity. A CellTox Green Cytotoxicity Assay to monitor cytotoxicity in real time of continues cell culture during 40 hours of the compound treatment was used to screen Tox21 10K library compounds in HepG2 cells. CellTox Green Cytotoxicity Assay is a nonlytic, homogeneous, biofluorescent method to measure cytotoxicity in cell culture after experimental manipulation. The assay system uses a proprietary asymmetric cyanine dye that is excluded from viable cells but preferentially stains the dead cell's DNA. […] Viable cells produce no appreciable increases in fluorescence. Therefore, the fluorescence signal produced by the binding interaction with dead cell DNA is proportional to cytotoxicity.
# The mixture of HepG2 cell suspension and reagents were dispensed at 600cells/6 ul/well in 1536-well tissue culture treated black solid bottom plates using a Multidrop dispenser. After the assay plates were incubated at a 37 C/5% CO2 incubator for 5 hours, 23 nL of compounds dissolved in DMSO, positive and negative controls was transferred to the assay plate by a pintool work station. The plates were incubated at 37 C for 40 hours. The fluorescence intensity were measured at 0h, 8h, 16h, 24h, 32h and 40h time points using ViewLux plate reader during compound treatment.
SMILES,Potency,cytotoxicity increase
CCCCOC(=O)CCCCC(=O)OCCCC,inactive,–
Nc1ccc(N=Nc2ccc(N)cc2)cc1,inactive,–
COC(OC)OC,inactive,–
CCN(CC)c1ccc(C(=C2C=CC(=[N+](CC)CC)C=C2)c2ccc(S(=O)(=O)O)cc2S(=O)(=O)[O-])cc1,inactive,–
CC(C)(C)C1(CCc2ccc(Cl)cc2)CO1 (stereo not given),inactive,–
COc1cc(S(=O)(=O)Nc2ccccc2)c(OC)cc1N,inactive,–
CCCCCCCC/C=C/C(=O)O,inactive,–
C=C(C)c1ccccc1,inactive,–
COc1ccc(-c2cc(=S)ss2)cc1,inactive,–
CC1CCCC(=O)C1=O (stereo not given),inactive,–
CC(C)N=C=NC(C)C,inactive,–
CC[C@H]1OC(=O)[C@H](C)[C@@H](O[C@H]2C[C@@](C)(OC)[C@@H](O)[C@H](C)O2)[C@H](C)[C@@H](O[C@@H]2O[C@H](C)C[C@H](N(C)C)[C@H]2O)[C@](C)(O)C[C@@H](C)C(=O)[C@H](C)[C@@H](O)[C@]1(C)O,inactive,–
Cc1ccc(NC(=O)N(C)C)cc1NC(=O)N(C)C,inactive,–
CCCCCCC(CO)CCCC (stereo not given),inactive,–
C1CCCCC1,inactive,–
O=C(NC(Cc1cc(=O)[nH]c2ccccc12)C(=O)O)c1ccc(Cl)cc1 (stereo not given),inactive,–
Cc1cc(CCC(=O)OCCOCCOCCOC(=O)CCc2cc(C)c(O)c(C(C)(C)C)c2)cc(C(C)(C)C)c1O,inactive,–
COc1ccc(/C=C/C(=O)c2ccc(OC)cc2OC)cc1,inactive,–
CCOC(=O)c1ccc(NC(=O)CN2CCCCC2)cc1,inactive,–
CN=C(N)NC(=O)Nc1c(C)cccc1C,inactive,–

SMILES,Potency,cytotoxicity increase
CNS(=O)(=O)c1cc(C(=O)N2CCC(CCN3C4CCC3CC(n3c(C)nc5ccccc53)C4)(c3cccc(F)c3)CC2)c(Cl)cc1F (stereo not given),inactive,–
CCCC(=O)OC(=O)CCC,inactive,–
CC(C)c1ccc(C#N)cc1,inactive,–
Cc1cccc(C)c1NC(=O)c1cc(S(N)(=O)=O)c(Cl)cc1O,inactive,–
Cc1cc([N+](=O)[O-])ccc1N,inactive,–
SCCc1cnccn1,inactive,–
CCN(Cc1cccc(S(=O)(=O)O)c1)c1ccc(C(=C2C=CC(=[N+](CC)Cc3cccc(S(=O)(=O)O)c3)C=C2)c2ccc(O)cc2S(=O)(=O)[O-])cc1,inactive,–
C/C(C=O)=C\c1ccccc1,inactive,–
CC(C)C1CCC(C(=O)N[C@H](Cc2ccccc2)C(=O)O)CC1 (stereo not given in full),inactive,–
C=CC(=O)NC(C)C,inactive,–
CCCCCCCCCCCCCOC(=O)CCSCCC(=O)OCCCCCCCCCCCCC,–,4.96% [at 15.8 µM]
C=Cc1ccc(OC(C)=O)cc1,inactive,–
Cc1ccccc1S(N)(=O)=O,inactive,–
O=C(O)CN1C(=O)c2cccc3cccc(c23)C1=O,inactive,–
CC(C)(C)C(O)/C=C/c1ccc2c(c1)OCO2 (stereo not given),inactive,–
Cc1c[nH]c2ccccc12,inactive,–
COc1ccc(C)cc1,inactive,–
COc1ccc(-c2cc(C(F)F)nn2-c2ccc(S(N)(=O)=O)cc2)cc1F,inactive,–
C=CCOC(=O)COCCC(C)C,inactive,–
CC(C)(O)CCc1ccccc1,inactive,–
